The values below come from ChEMBL document CHEMBL2218924, “A broad activity screen in support of a chemogenomic map for kinase signalling research and drug discovery” (Biochem J, 2013).

Each structure is given as a SMILES string.

Assay [1] addresses Tyrosine-protein kinase SYK (Homo sapiens) (UniProt P43405). As to conditions: at 10 µM.
The target in assay [2] is T1, Mitogen-activated protein kinase kinase kinase 7 (Homo sapiens) (UniProt O43318).
T1 sequence (whole entry): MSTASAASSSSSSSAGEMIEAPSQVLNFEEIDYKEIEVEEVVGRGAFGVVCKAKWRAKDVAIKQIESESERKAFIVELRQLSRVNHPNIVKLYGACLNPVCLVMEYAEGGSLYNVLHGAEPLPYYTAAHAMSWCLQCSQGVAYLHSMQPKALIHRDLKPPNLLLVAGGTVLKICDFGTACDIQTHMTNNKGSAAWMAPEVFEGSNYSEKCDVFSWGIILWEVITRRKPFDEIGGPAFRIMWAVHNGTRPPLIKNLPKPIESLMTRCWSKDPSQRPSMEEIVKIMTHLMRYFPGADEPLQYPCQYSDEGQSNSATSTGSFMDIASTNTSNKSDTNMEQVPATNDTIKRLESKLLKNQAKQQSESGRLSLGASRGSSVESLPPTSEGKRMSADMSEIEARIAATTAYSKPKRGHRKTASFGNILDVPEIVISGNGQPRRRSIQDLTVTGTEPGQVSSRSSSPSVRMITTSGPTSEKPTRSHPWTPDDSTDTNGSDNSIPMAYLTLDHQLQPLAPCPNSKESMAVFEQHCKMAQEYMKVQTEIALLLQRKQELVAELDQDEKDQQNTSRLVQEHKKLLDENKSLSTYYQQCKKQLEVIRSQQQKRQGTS
The conditions noted are these: at 1 µM.

The target in assay [3] is T1, Mitogen-activated protein kinase kinase kinase 7 (Homo sapiens). The conditions noted are these: at 10 µM.
Assay [4] has as its target T2, Serine/threonine-protein kinase TAO1 (Homo sapiens) (UniProt Q7L7X3).
T2 sequence (whole entry): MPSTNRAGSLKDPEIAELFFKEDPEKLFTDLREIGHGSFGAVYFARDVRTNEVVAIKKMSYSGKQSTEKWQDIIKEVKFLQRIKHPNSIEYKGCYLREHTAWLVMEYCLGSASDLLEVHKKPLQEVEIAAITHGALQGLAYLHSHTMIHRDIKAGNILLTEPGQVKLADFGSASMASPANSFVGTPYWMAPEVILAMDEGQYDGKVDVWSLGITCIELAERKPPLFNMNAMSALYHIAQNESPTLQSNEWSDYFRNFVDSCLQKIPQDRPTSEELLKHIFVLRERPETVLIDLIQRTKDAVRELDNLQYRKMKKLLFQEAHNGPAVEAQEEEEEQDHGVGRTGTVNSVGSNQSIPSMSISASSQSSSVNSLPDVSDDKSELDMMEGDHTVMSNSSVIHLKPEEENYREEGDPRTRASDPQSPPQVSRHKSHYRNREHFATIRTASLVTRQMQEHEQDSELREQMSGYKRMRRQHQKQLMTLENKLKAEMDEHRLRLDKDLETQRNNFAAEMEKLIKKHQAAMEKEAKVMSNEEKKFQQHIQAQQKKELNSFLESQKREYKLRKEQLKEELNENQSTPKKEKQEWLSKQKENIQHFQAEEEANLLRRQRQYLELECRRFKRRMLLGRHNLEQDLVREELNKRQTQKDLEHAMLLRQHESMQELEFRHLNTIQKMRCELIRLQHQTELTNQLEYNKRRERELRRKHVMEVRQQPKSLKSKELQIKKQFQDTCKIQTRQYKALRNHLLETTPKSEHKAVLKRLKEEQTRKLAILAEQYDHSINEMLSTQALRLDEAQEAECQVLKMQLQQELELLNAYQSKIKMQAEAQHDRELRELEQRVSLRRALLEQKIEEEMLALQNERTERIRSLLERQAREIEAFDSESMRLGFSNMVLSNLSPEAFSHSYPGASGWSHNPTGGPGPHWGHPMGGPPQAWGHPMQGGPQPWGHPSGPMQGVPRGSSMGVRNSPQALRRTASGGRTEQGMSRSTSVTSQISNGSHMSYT
As to conditions: at 1 µM.

Assay [5] deals with T2, Serine/threonine-protein kinase TAO1 (Homo sapiens). As to conditions: at 10 µM.
The target in assay [6] is T3, Serine/threonine-protein kinase TAO2 (Homo sapiens) (UniProt Q9UL54).
T3 sequence (whole entry): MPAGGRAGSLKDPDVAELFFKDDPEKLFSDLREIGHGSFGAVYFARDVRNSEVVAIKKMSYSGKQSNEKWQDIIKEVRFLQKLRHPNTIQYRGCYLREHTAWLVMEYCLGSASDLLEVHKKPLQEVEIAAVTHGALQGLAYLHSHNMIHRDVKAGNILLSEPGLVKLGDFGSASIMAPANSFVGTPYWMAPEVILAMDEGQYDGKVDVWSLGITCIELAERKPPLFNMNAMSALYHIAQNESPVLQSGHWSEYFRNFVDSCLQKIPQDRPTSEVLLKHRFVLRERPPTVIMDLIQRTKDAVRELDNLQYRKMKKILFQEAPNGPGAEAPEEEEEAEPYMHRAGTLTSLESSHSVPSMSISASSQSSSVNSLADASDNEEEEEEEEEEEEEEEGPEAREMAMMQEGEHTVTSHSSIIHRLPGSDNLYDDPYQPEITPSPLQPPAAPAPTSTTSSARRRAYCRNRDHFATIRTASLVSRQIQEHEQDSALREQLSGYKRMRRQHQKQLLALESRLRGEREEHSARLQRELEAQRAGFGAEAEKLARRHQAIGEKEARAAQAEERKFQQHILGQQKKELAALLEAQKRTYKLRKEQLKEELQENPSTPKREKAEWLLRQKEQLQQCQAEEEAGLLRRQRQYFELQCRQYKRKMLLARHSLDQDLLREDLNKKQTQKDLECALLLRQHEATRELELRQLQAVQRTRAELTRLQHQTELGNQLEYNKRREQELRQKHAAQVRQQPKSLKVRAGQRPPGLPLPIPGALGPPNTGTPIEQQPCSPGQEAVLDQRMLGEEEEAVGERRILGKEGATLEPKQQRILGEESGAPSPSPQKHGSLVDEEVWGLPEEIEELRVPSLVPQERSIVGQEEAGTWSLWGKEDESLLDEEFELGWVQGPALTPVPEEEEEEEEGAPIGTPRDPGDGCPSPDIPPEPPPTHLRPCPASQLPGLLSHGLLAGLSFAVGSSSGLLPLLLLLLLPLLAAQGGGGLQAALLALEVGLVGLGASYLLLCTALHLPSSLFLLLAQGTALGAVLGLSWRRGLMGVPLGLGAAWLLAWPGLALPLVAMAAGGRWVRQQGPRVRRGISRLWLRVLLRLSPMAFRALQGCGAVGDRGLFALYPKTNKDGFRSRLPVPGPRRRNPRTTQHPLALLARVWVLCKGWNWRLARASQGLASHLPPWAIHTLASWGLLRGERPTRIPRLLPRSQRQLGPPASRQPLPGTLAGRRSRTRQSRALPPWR
As to conditions: at 1 µM.

For assay [7], the target named is T3, Serine/threonine-protein kinase TAO2 (Homo sapiens). The conditions noted are these: at 10 µM.
The target of assay [8] is T4, Serine/threonine-protein kinase TAO3 (Homo sapiens) (UniProt Q9H2K8).
T4 sequence (whole entry): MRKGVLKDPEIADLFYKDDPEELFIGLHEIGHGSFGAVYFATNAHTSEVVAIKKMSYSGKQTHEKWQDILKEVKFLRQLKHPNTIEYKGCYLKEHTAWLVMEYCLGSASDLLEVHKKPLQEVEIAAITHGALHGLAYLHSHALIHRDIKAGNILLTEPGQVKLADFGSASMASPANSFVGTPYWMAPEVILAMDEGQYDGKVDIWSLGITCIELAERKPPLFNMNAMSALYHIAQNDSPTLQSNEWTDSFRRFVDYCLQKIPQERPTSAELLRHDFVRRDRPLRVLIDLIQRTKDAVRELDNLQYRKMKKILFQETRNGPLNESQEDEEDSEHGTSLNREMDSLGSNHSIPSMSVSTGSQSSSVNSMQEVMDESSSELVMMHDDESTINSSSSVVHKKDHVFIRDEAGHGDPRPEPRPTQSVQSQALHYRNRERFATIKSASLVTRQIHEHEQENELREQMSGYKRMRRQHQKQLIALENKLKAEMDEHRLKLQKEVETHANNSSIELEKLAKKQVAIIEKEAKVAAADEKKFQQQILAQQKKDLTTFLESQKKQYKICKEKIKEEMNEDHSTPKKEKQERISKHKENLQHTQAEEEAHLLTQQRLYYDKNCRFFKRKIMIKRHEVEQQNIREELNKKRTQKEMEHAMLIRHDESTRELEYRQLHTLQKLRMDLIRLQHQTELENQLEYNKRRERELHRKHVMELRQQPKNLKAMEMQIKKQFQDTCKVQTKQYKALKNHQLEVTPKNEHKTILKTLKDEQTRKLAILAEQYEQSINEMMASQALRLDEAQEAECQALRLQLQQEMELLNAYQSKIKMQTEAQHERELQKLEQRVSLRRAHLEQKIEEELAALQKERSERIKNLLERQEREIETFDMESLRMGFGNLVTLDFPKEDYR
The conditions noted are these: at 1 µM.

For assay [9], the target named is T4, Serine/threonine-protein kinase TAO3 (Homo sapiens). The conditions noted are these: at 10 µM.
Assay [10] has as its target T5, Serine/threonine-protein kinase TBK1 (Homo sapiens) (UniProt Q9UHD2).
T5 sequence (whole entry): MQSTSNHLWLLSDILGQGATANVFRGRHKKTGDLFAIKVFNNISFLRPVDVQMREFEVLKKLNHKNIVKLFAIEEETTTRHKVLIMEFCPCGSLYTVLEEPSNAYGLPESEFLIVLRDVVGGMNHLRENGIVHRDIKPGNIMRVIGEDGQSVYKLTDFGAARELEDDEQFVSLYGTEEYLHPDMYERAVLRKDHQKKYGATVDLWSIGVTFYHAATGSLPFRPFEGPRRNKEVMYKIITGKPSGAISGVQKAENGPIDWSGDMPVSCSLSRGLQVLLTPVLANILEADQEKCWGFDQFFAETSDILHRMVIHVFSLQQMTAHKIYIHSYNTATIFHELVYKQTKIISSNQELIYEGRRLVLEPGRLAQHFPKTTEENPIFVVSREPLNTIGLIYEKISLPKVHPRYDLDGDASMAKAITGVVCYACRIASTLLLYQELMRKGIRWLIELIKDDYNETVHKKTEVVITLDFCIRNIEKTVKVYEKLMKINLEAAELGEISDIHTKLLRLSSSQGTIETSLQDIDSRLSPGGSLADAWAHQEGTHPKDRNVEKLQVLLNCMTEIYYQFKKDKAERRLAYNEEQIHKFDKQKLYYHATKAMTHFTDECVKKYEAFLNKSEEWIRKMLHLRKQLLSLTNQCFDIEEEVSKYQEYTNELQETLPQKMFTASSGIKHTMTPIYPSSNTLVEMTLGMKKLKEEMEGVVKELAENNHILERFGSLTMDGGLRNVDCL
As to conditions: at 1 µM.

Take `O=c1cc(N2CCOCC2)oc2c1ccc1ccccc12`: the residual activity in [1] was 94%; in assay [2], 93%; in assay [3], 90%; in assay [4], 102%; in [5], 87%; in [6], 98%. Besides, the residual activity in assay [7] turned out to be 96%; in assay [8] it was 98%; in assay [9] it was 95%; in assay [10], 77%.

As for `O=C1C(Cl)=C(N2C(=O)CCC2=O)C(=O)c2ccccc21`, the residual activity in assay [1] came to 101%; in assay [2] it was 94%; in assay [3] it was 83%; in assay [4], 89%; in assay [5] it was 94%; in assay [8], 101%. Further, the residual activity in [9] was determined as 94%; in [10], 68%.

Regarding `O=C(Nc1ccc(Cl)cc1)c1ccccc1NCc1ccncc1`, the results for the residual activity in assay [6] and in [7] were 101% and 61%, respectively.

In the case of `COc1cc2ncnc(Nc3cccc(Cl)c3)c2cc1OC`, the residual activity worked out at 71% in [1]; 102% in assay [4]; 76% in assay [5]; 113% in assay [6]; 86% in assay [7]; 102% in assay [8].

`N#C/C(=C\c1ccc(O)c(O)c1)C(=O)NCc1ccccc1`: the residual activity is 71% in [1] and 82% in [10].

Consider `O=S(=O)(NCCNC/C=C/c1ccc(Br)cc1)c1cccc2cnccc12`, for which the figures for the residual activity in assay [5] and in [9] were 59% and 61%, respectively.

Turning to `O=C1Nc2ccccc2/C1=C\c1c(Cl)[nH]c2ccccc12`, the residual activity was found to be 99% in [2]; 77% in assay [3]; 63% in assay [5]; 44% in assay [7]; 85% in assay [8]; 40% in assay [9]. In addition, the residual activity in assay [10] came out at 72%.

Consider `O=c1cc(N2CCOCC2)oc2c(-c3ccccc3)cccc12`, for which the residual activity in assay [10] is 68%.

With `CCOc1nc(NC(=O)Cc2cc(OC)ccc2OC)cc(N)c1C#N`, the residual activity in [10] worked out at 79%.

Consider `CCN1/C(=C/C(C)=O)Sc2ccc(OC)cc21`, for which the residual activity in assay [3] turned out to be 80%; in assay [4], 75%; in assay [5], 46%; in assay [10], 70%.

For the compound `Cn1c2ccccc2c2c3c(c4c5ccccc5n(CCC#N)c4c21)CNC3=O`, the residual activity in [1] came out at 5%; in [4], 7%; in assay [5], 10%; in assay [6], 10%; in [7] it was 9%; in assay [8], 19%. Also, the residual activity in [9] came to 16%; in assay [10] it was 11%.

Take `CN([C@@H](Cc1ccc(OS(=O)(=O)c2cccc3cnccc23)cc1)C(=O)N1CCN(c2ccccc2)CC1)S(=O)(=O)c1cccc2cnccc12`: the residual activity in assay [2] is 99%; in [3], 98%.
